The campaign covered roughly 39,000 compounds. About 1,500 (3.8%) were called active. This is one part of a sample in which actives are shown more often than they occur.

The experiment concerns HSkMC (human skeletal muscle cells). The experiment is described as follows: cytotoxicity call (relative viability < 0.9). The note with it: 10 µM.
As for `COc1cc([C@@H]2c3cc4c(cc3[C@@H](O[C@@H]3O[C@@H]5CO[C@@H](C)O[C@H]5[C@H](O)[C@H]3O)[C@@H]3COC(=O)[C@@H]23)OCO4)cc(OC)c1O`, the cytotoxicity call was “inactive”. Consider `C[C@H](CO)N1C[C@H](C)[C@@H](CN(C)Cc2ccc(C(=O)O)cc2)Oc2ccc(NC(=O)Nc3ccc(C(F)(F)F)cc3)cc2CC1=O`, for which the cytotoxicity call was “inactive”. `C[C@@H]1CCCCO[C@@H](CN(C)Cc2ccc(C(F)(F)F)cc2)[C@@H](C)CN([C@H](C)CO)C(=O)c2cc(NC(=O)Nc3ccc(C(F)(F)F)cc3)ccc2O1`: the cytotoxicity call was “inactive”. Next, `O=C(C[C@H]1CC[C@@H](NC(=O)c2cccnc2)[C@@H](CO)O1)NCCN1CCCCC1`: “inactive”. On to `C[C@@H]1CN([C@H](C)CO)C(=O)Cc2cc(NC(=O)Nc3ccc(C(F)(F)F)cc3)ccc2O[C@H]1CN(C)C(=O)Nc1cccc2ccccc12`, for which the cytotoxicity call is “inactive”. In the case of `Cc1sc2[nH]cnc(=S)c2c1C`, the cytotoxicity call is “inactive”. For the molecule `COc1ccc(CN(C)C[C@H]2OCCCC[C@@H](C)Oc3ccc(NC(=O)Nc4ccc(C(F)(F)F)cc4)cc3C(=O)N([C@@H](C)CO)C[C@H]2C)cc1`, the cytotoxicity call was “active”. Regarding `C[C@@H]1CN([C@@H](C)CO)C(=O)Cc2cc(NC(=O)Nc3ccccc3)ccc2O[C@@H]1CN(C)Cc1ccc(C(F)(F)F)cc1`, the cytotoxicity call was “active”. Turning to `C[C@@H]1CN([C@@H](C)CO)C(=O)c2cccc(NC(=O)Nc3cccc4ccccc34)c2O[C@H]1CN(C)C(=O)Nc1ccc(C(F)(F)F)cc1`, the cytotoxicity call is “active”. As for `COc1ccc(CN(C)C[C@H]2Oc3ccc(NC(=O)CCN4CCOCC4)cc3C(=O)N([C@H](C)CO)C[C@H]2C)cc1`, the cytotoxicity call is “inactive”. Next, `C[C@H](CO)N1C[C@H](C)[C@H](CN(C)C(=O)NC2CCCCC2)Oc2cc(-c3cccnc3)ccc2S1(=O)=O`: “inactive”. For `Cc1ccccc1S(=O)(=O)N1C[C@H](O)COC[C@@H]2O[C@H](CC(=O)NCc3ccccc3Cl)CC[C@H]21`, the cytotoxicity call was “inactive”.

For `COc1ccc(S(=O)(=O)N(C)C[C@H]2OCCCC[C@@H](C)Oc3ccc(NC(=O)Nc4ccc5c(c4)OCO5)cc3C(=O)N([C@@H](C)CO)C[C@@H]2C)cc1`, the cytotoxicity call was “inactive”. As to `C[C@H]1CN([C@@H](C)CO)C(=O)Cc2cc(NC(=O)Cc3cn(C)c4ccccc34)ccc2O[C@@H]1CN(C)Cc1ccc(Oc2ccccc2)cc1`, the cytotoxicity call is “inactive”.

In the case of `C=CC[C@H](CC(=O)N(CCO)Cc1ccccc1)C(=O)N[C@@H](COC(=O)[C@@H](CC=C)Cc1ccc(F)cc1)Cc1c[nH]c2ccccc12`, the cytotoxicity call is “active”.

On to `O=c1c(O)cc(C2Oc3cc(O)cc(O)c3CC2O)cc2c(C3Oc4cc(O)cc(O)c4CC3O)cc(O)c(O)c12` (stereo not drawn), for which the cytotoxicity call is “inactive”. With `COc1ccc(CN(C)C[C@H]2OCCCC[C@H](C)Oc3ccc(NC(=O)Nc4cccc5ccccc45)cc3C(=O)N([C@@H](C)CO)C[C@H]2C)cc1`, the cytotoxicity call was “inactive”. The same measure for `C=CC[C@@H](CC(=O)N[C@H](CO)Cc1ccccc1)C(=O)N[C@@H](COC(=O)[C@@H](CC=C)NC(=O)OCC1c2ccccc2-c2ccccc21)Cc1c[nH]c2ccccc12`: “active”.

Turning to `CC(=O)N(C)C[C@@H]1Oc2ncc(C#C[C@@H](C)O)cc2C(=O)N([C@@H](C)CO)C[C@@H]1C`, the cytotoxicity call was “inactive”. The same measure for `C[C@@H]1CN([C@H](C)CO)C(=O)c2cc(Br)cnc2O[C@H]1CN(C)S(=O)(=O)c1ccc(F)cc1`: “inactive”.

On to `C[C@@H]1CN([C@@H](C)CO)C(=O)c2cc(NS(=O)(=O)c3ccc(Cl)cc3)ccc2O[C@@H]1CN(C)Cc1ccc(-c2ccccc2)cc1`, for which the cytotoxicity call is “active”. Next, `COc1ccc(NC(=O)Nc2ccc3c(c2)C(=O)N([C@@H](C)CO)C[C@H](C)[C@@H](CN(C)Cc2ccc(Cl)c(Cl)c2)OCCCC[C@@H](C)O3)cc1`: “inactive”. Take `C[C@@H]1CN([C@H](C)CO)C(=O)Cc2cc(NS(=O)(=O)c3ccc(F)cc3)ccc2O[C@H]1CN(C)Cc1ccc(Cl)c(Cl)c1`: the cytotoxicity call is “inactive”.

`C[C@H](CO)N1C[C@H](C)[C@H](CN(C)C(=O)NC2CCCCC2)Oc2c(NC(=O)Nc3ccc(C(F)(F)F)cc3)cccc2C1=O`: the cytotoxicity call was “inactive”.

On to `C[C@@H]1CN([C@H](C)CO)C(=O)Cc2cc(NC(=O)Nc3ccc(C(F)(F)F)cc3)ccc2O[C@H]1CN(C)Cc1ccc2c(c1)OCO2`, for which the cytotoxicity call was “inactive”. Next, `Fc1ccccc1-c1nc2ccn(Cc3ccc(-c4ccc(C(F)(F)F)cc4C(F)(F)F)nn3)cc-2n1`: “active”. In the case of `C[C@@H]1CN([C@H](C)CO)C(=O)c2cc(NC(=O)Cc3cn(C)c4ccccc34)ccc2O[C@H]1CN(C)C(=O)Nc1cccc2ccccc12`, the cytotoxicity call is “active”. In the case of `C[C@H]1CN([C@@H](C)CO)C(=O)c2cccc(NC(=O)Nc3ccc4c(c3)OCO4)c2O[C@@H]1CN(C)C(=O)Nc1ccc(C(F)(F)F)cc1`, the cytotoxicity call is “inactive”.

Consider `C[C@@H]1CCCCO[C@H](CN(C)Cc2ccc(C(F)(F)F)cc2)[C@@H](C)CN([C@H](C)CO)C(=O)c2cc(NC(=O)Nc3ccccc3)ccc2O1`, for which the cytotoxicity call was “inactive”. The same measure for `CN1C(=O)C[C@@H]2[C@@H]1CCN2C(=O)c1ccc[nH]1`: “inactive”. Turning to `C[C@@H]1CN([C@@H](C)CO)C(=O)c2cc(NC(=O)Nc3ccc(F)cc3)ccc2O[C@@H](C)CCCCO[C@@H]1CN(C)C(=O)C1CCCCC1`, the cytotoxicity call was “inactive”. Take `C[C@H](CO)N1C[C@H](C)[C@H](CN(C)S(=O)(=O)c2cccs2)Oc2c(NC(=O)Nc3cccc4ccccc34)cccc2C1=O`: the cytotoxicity call was “inactive”. On to `C[C@H]1CN(C(=O)N(C)C)CCN1C(=O)N(C)C`, for which the cytotoxicity call is “inactive”.

Turning to `COc1ccc([Si](C)(C)[C@@H]2[C@@H](CCO)O[C@]3(C(=O)N(Cc4ccccc4)c4ccc(N(C=O)c5ccccc5)cc43)[C@H]2C)cc1`, the cytotoxicity call was “inactive”. With `C[C@@H]1CCCCO[C@@H](CN(C)CC2CCCCC2)[C@@H](C)CN([C@H](C)CO)C(=O)c2cc(NC(=O)Nc3cccc4ccccc34)ccc2O1`, the cytotoxicity call was “active”. Regarding `CC(C)[Si](C#Cc1ccc(Oc2ccccc2)cc1)(O[Si](C#Cc1ccc(Oc2ccccc2)cc1)(C(C)C)C(C)C)C(C)C`, the cytotoxicity call was “inactive”. `COc1ccc(NC(=O)Nc2ccc3c(c2)C(=O)N([C@@H](C)CO)C[C@H](C)[C@H](CN(C)Cc2ccncc2)OCCCC[C@@H](C)O3)cc1`: the cytotoxicity call is “inactive”. For `C[C@@H]1CN([C@H](C)CO)C(=O)Cc2cc(NC(=O)Nc3ccc(C(F)(F)F)cc3)ccc2O[C@H]1CN(C)C(=O)Nc1ccc(F)cc1`, the cytotoxicity call was “inactive”. With `Cl.N=C(NN=Cc1ccc(Cl)cc1)NN=Cc1ccc(Cl)cc1`, the cytotoxicity call is “active”. Consider `Cc1cc(C(=O)Nc2cccc3c2O[C@@H](CN(C)C(=O)Nc2ccc4c(c2)OCO4)[C@@H](C)CN([C@H](C)CO)C3=O)n(C)n1`, for which the cytotoxicity call is “inactive”. Next, `COC(=O)[C@@H](Cc1ccc(-n2cc(-c3ccc(C(=O)NO)s3)nn2)cc1)N1CC2=C[C@H](C3CC3)n3c(=O)n(C)c(=O)n3[C@@H]2[C@H]1[C@H](O)Cc1ccccc1`: “inactive”; `CC(=CCO)CCC(C)CCCC(C)CCCC(C)C` (stereo not drawn): “active”. With `COc1ccc(NC(=O)Nc2ccc3c(c2)C(=O)N([C@@H](C)CO)C[C@@H](C)[C@H](CN(C)C(=O)Nc2c(C)noc2C)OCCCC[C@H](C)O3)cc1`, the cytotoxicity call was “inactive”. With `COc1ccc2c3c([nH]c2c1)[C@H](CO)N(C[C@]13CCN(CC1)C(=O)Nc1cccc(c1)F)C(=O)c1ccc(cc1)F`, the cytotoxicity call was “inactive”.

Consider `C[C@@H]1CN([C@@H](C)CO)C(=O)c2cc(N(C)C)ccc2O[C@@H](C)CCCCO[C@@H]1CN(C)C(=O)CCCN(C)C`, for which the cytotoxicity call was “inactive”. In the case of `Cc1cc(C(=O)Nc2cccc3c2O[C@@H](CN(C)S(=O)(=O)c2cccs2)[C@H](C)CN([C@H](C)CO)C3=O)n(C)n1`, the cytotoxicity call was “inactive”. `C[C@@H]1CN([C@@H](C)CO)S(=O)(=O)c2ccc(-c3cncnc3)cc2O[C@H]1CN(C)C(=O)C1CCCCC1`: the cytotoxicity call is “inactive”. For `O=C(C[C@H]1CC[C@H]2[C@@H](COC[C@@H](O)CN2C(=O)c2cccnc2)O1)NCc1ccc(-c2ccccc2)cc1`, the cytotoxicity call was “inactive”. Consider `COc1ccccc1-c1cnc2c(c1)C(=O)N([C@H](C)CO)C[C@@H](C)[C@H](CN(C)C(=O)c1ccncc1)O2`, for which the cytotoxicity call is “inactive”. On to `C[C@@H]1CCCCO[C@H](CN(C)C(=O)c2ccncc2)[C@@H](C)CN([C@@H](C)CO)C(=O)c2cc(NC(=O)NC3CCCCC3)ccc2O1`, for which the cytotoxicity call was “inactive”. For the molecule `C[C@H]1CCCCO[C@@H](CN(C)CC2CCCCC2)[C@@H](C)CN([C@@H](C)CO)C(=O)c2cc(NC(=O)Nc3ccc(F)cc3)ccc2O1`, the cytotoxicity call is “inactive”. For the molecule `C[C@H](CO)N1C[C@H](C)[C@H](CN(C)Cc2ccc(C(F)(F)F)cc2)Oc2ccc(NS(=O)(=O)c3ccc(Cl)cc3)cc2C1=O`, the cytotoxicity call is “active”.

For the molecule `COc1ccc(NC(=O)N(C)C[C@@H]2Oc3c(NC(=O)Nc4cccc5ccccc45)cccc3C(=O)N([C@H](C)CO)C[C@@H]2C)cc1`, the cytotoxicity call was “inactive”. Regarding `COc1ccc(NC(=O)N(C)C[C@H]2Oc3ccc(NC(=O)C4CC4)cc3C(=O)N([C@H](C)CO)C[C@H]2C)cc1`, the cytotoxicity call was “inactive”. Next, `COCC#Cc1ccc2c(c1)O[C@H](CN(C)S(=O)(=O)c1cccc(F)c1)[C@H](C)CN([C@H](C)CO)S2(=O)=O`: “inactive”; `CC(C)NC(=O)Nc1ccc2c(c1)CC(=O)N([C@@H](C)CO)C[C@@H](C)[C@H](CN(C)Cc1ccc(Oc3ccccc3)cc1)O2`: “inactive”; `C[C@@H]1CN([C@H](C)CO)C(=O)c2cc(NC(=O)Nc3ccccc3)ccc2O[C@H]1CN(C)S(=O)(=O)c1cn(C)cn1`: “inactive”. Consider `C[C@@H]1CN([C@H](C)CO)C(=O)Cc2cc(NS(=O)(=O)c3ccc(Cl)cc3)ccc2O[C@@H]1CN(C)Cc1ccc(C(F)(F)F)cc1`, for which the cytotoxicity call was “active”. Turning to `CNC(=O)Nc1ccc(-c2nc(N3C[C@H]4CC[C@@H](C3)O4)c3cnn(C4CCC5(CC4)OCCO5)c3n2)cc1`, the cytotoxicity call was “active”. As for `COc1ccc(S(=O)(=O)Nc2ccc3c(c2)C(=O)N([C@@H](C)CO)C[C@@H](C)[C@@H](CN(C)Cc2ccc(C(=O)O)cc2)OCCCC[C@H](C)O3)cc1`, the cytotoxicity call was “inactive”.

Regarding `C[C@@H]1CN([C@H](C)CO)C(=O)c2c(c3ccccc3n2C)-c2ccccc2CO[C@@H]1CN(C)Cc1ccc(C(F)(F)F)cc1`, the cytotoxicity call was “active”. Take `C[C@@H]1CN([C@H](C)CO)C(=O)c2cc(NC(=O)CCCN(C)C)ccc2O[C@H]1CN(C)Cc1ccncc1`: the cytotoxicity call was “inactive”.

For the molecule `COc1ccc(S(=O)(=O)Nc2ccc3c(c2)C(=O)N([C@@H](C)CO)C[C@H](C)[C@@H](CN(C)C(=O)Nc2ccc(F)cc2)OCCCC[C@H](C)O3)cc1`, the cytotoxicity call was “inactive”. As for `CC=Cc1ccc2n(c1=O)C[C@H]1[C@H](CO)[C@@H](C(=O)NCCc3cn(C)cn3)N(C(=O)C3CC3)[C@@H]21`, the cytotoxicity call was “inactive”. For `O=C(Nc1cc(Cl)ccc1Cl)c1cc(Cl)ccc1NS(=O)(=O)c1ccc(Cl)c([N+](=O)[O-])c1`, the cytotoxicity call was “inactive”. Turning to `COc1ccccc1C#Cc1ccc2c(c1)O[C@H](CN(C)Cc1ccncc1)[C@H](C)CN([C@@H](C)CO)S2(=O)=O`, the cytotoxicity call is “inactive”. Turning to `C[C@H](CO)N1C[C@H](C)[C@@H](CN(C)S(=O)(=O)c2cccs2)Oc2ccc(NS(=O)(=O)c3cccs3)cc2CC1=O`, the cytotoxicity call was “inactive”. Turning to `C[C@H]1CN([C@@H](C)CO)C(=O)Cc2cc(NC(=O)Nc3ccc(C(F)(F)F)cc3)ccc2O[C@H]1CN(C)Cc1ccncc1`, the cytotoxicity call was “inactive”. `CO[C@@H]1CN(C)C(=O)c2cc(NC(=O)Nc3ccccc3F)ccc2OC[C@@H](C)N(CCC(F)(F)F)C[C@H]1C`: the cytotoxicity call is “inactive”. Next, `Cc1noc(C)c1S(=O)(=O)Nc1ccc2c(c1)CC(=O)N([C@H](C)CO)C[C@@H](C)[C@H](CN(C)Cc1ccc(-c3ccccc3)cc1)O2`: “inactive”; `COc1ccc(S(=O)(=O)N(C)C[C@@H]2OCCCC[C@H](C)Oc3ccc(NC(=O)Nc4c(C)noc4C)cc3C(=O)N([C@H](C)CO)C[C@H]2C)cc1`: “inactive”; `C[C@@H]1CCCCO[C@@H](CN(C)Cc2ccc(C(=O)Nc3ccccc3N)cc2)[C@@H](C)CN([C@H](C)CO)C(=O)c2cc(NC(=O)Nc3cccc4ccccc34)ccc2O1`: “inactive”. In the case of `C[C@H](CO)N1C[C@H](C)[C@@H](CN(C)C(=O)Nc2ccc(F)cc2)Oc2ccc(NC(=O)C3CC3)cc2CC1=O`, the cytotoxicity call is “inactive”.

Source of the values: the antibiotic and cytotoxicity screens of Wong et al. (2023).
